Measured values as given in article PMC13494018.

B1: design_603_0b98da89-d791-4423-9b2d-fd1b7292da18_2026_dldesign_0_cycle1_af2pred (protein)
chain: SSMKEEEIKEMEKAAKKAAELLDDEEAAKKLLEAVKLAIEDPKEGTKKLREIAKEIGAKGSEEVKKALEEAVHAALRYRAI
B2: design_604_3e0b3014-b333-46f1-8adc-d7f0bf8048fa_253_dldesign_0_cycle1_af2pred (protein)
chain: SETTEKLKKELEAAKKEGKEALAKAEAAGDAEAAKKAGSDAAGKLYEIAAEADSAGDKETAKEARKAAKEIREAAKKAIAAAKAKAAA
B3: design_603_0b98da89-d791-4423-9b2d-fd1b7292da18_1943_dldesign_0_cycle1_af2pred (protein)
chain: PPADELLALADKKAEEVEKKIEEAAEYGKKSGDKEKALKLIDEVLKEAEKEAEELIAKPETRAAGVILRNEAEVMAKNAKEKLLK
B4: design_604_3e0b3014-b333-46f1-8adc-d7f0bf8048fa_596_dldesign_0_cycle1_af2pred (protein)
chain: DAKKEIQELTDEAIKKIEEYAKKAKDPKNYEKAIKEAVDTVHEAQQKLAEIGKKYGPEAEKYAKEQRKKVIDAGKKYIEEAKKAQA
B5: design_603_0b98da89-d791-4423-9b2d-fd1b7292da18_2319_dldesign_0_cycle1_af2pred (protein)
chain: AETWLDALDDAAKDHPSFAYAFATSIAKRAEEKIKELTEKAKENASNPELKKKLLEKAEEYKKVLEKAKEVAEKALKEYLA
B6: design_603_0b98da89-d791-4423-9b2d-fd1b7292da18_1770_dldesign_0_cycle1_af2pred (protein)
chain: DLEEVKKKASELLFKAIDLVSSGEKEEEGEKAIEEAKKILLSYGKEHPEYAKEMEEGAKKVESVYESAKKAAK
B7: design_604_3e0b3014-b333-46f1-8adc-d7f0bf8048fa_503_dldesign_0_cycle1_af2pred (protein)
chain: SAALVDARVAAADALYDAAIAAGYESLAGKIATAFIRGAATGVEAALERASAVAPEELKPVVAAEAAKVAAVA
B8: design_603_0b98da89-d791-4423-9b2d-fd1b7292da18_1818_dldesign_0_cycle1_af2pred (protein)
chain: AEEKIKEGEEKAKKFVEKAKELAKEGKYNAALGYVEAAKDVAKEIEKLSEEGKEVGKKIKEEAEKAEKIVKEKEKEKKELEE
B9: design_603_0b98da89-d791-4423-9b2d-fd1b7292da18_2177_dldesign_0_cycle1_af2pred (protein)
chain: MKALEEAEEFAKKMIEEAKKWGEAEADVAKVLGKSLLEAVEKTLKEKNEEAALAVAKEGKEKAKKIMDRIKEDIERAKKS
B10: design_603_0b98da89-d791-4423-9b2d-fd1b7292da18_1535_dldesign_0_cycle1_af2pred (protein)
chain: MEEKYLKEAEKLLEEGKKEIERAGKEEGAEAAKEVGKKYLEKLTEVAKKLSPEKEGEVLLKFKKESMKIIKEAEEREK
B11: design_603_0b98da89-d791-4423-9b2d-fd1b7292da18_2081_dldesign_0_cycle1_af2pred (protein)
chain: AEEAEKKVKELAKKAEEAFRRAREAGAKAVEKDPSVAKRASELVHQAAQYRAEAKAAKDPEEAKEALKKAEKAREELEKLAKA
B12: design_604_3e0b3014-b333-46f1-8adc-d7f0bf8048fa_171_dldesign_0_cycle1_af2pred (protein)
chain: QEALKKELEKAAAKVKELAEYIEKNAEKLTAEEAEKIAEELRKLAKKLREIGEKLDAETRKEAQKAVDLAYEAAALAKSIAARKK
B13: design_603_0b98da89-d791-4423-9b2d-fd1b7292da18_2465_dldesign_0_cycle1_af2pred (protein)
chain: ASEKAKAFSEAQRLLVRAGKLAAADPKTAPVAELVQKAIFALGDNLEEGLKLAEEAAELAKKIGDEETAKLVKEAAEKIKEVI
B14: design_603_0b98da89-d791-4423-9b2d-fd1b7292da18_1249_dldesign_0_cycle1_af2pred (protein)
chain: AEASKQAAKEIAATVRKLGEKVPEAAPLAEEAAKAVEAAAGEAPEKIAAVAIAALKEIGEKVPEATSLANEARAEARGIAHEAKK
B15: design_604_3e0b3014-b333-46f1-8adc-d7f0bf8048fa_423_dldesign_0_cycle1_af2pred (protein)
chain: AKEKALKEALKEFDKAQEYGFDYVAEAKKNPEVYEEAYEERKKAIKEAKELYKEATTEEKAKELLELAKKEAEKFKEKAKEL
B16: design_603_0b98da89-d791-4423-9b2d-fd1b7292da18_1252_dldesign_0_cycle1_af2pred (protein)
chain: AKEVVKKAKAEAKKLGEKAAAAETLEEAKKLVKELRKEAEKQAKEMKKAGAPEKDIKEVLTTAAELGAEALAEVRS
B17: design_603_0b98da89-d791-4423-9b2d-fd1b7292da18_1486_dldesign_0_cycle1_af2pred (protein)
chain: MSIELLAEAARAAVRIARALGEAEDVETAVAFRDKAIEAAAEDEEMAKKIIAAAKEVEDPATALAAARAALAAVEAFAA
B18: design_603_0b98da89-d791-4423-9b2d-fd1b7292da18_2191_dldesign_0_cycle1_af2pred (protein)
chain: MEEAKKKAEELIKRAKEHVEKARKIAKEGGSTMEAMLHILEAEADAREALKIGEKYPELKEMAEEAKEYVKKTRKEIKAILKA
B19: design_604_3e0b3014-b333-46f1-8adc-d7f0bf8048fa_75_dldesign_0_cycle1_af2pred (protein)
chain: SAEAEEAEKKALLEFSEAAAELRGLATLGKNKGNAKELAEKGFKAIEEGKKALEAATKTEEKKEIATRYAKELKELKEKLEKALS
B20: design_604_3e0b3014-b333-46f1-8adc-d7f0bf8048fa_694_dldesign_0_cycle1_af2pred (protein)
chain: SVEEKLKEAEKVFKEVEERAKKVEAKDPEEGKKLREELAKARELAESDPSKAPEAAQQARIALTEAEWEVRKKEK
B21: design_604_3e0b3014-b333-46f1-8adc-d7f0bf8048fa_188_dldesign_0_cycle1_af2pred (protein)
chain: GALEEIKKLGKKAKEAAKNGDSSEAIREFAKLAKAAGKALTPEFAKKASEKLYEVVDTLAKDEEEGKKLLEKKVEEIVKEAKKYLE
B22: design_603_0b98da89-d791-4423-9b2d-fd1b7292da18_1568_dldesign_0_cycle1_af2pred (protein)
chain: DEELKKEAKEEIKKAAEKGIAAAKAGNILEAQFYAVEAREIGREYAKKIKNKELAKEVKEYAKKQAEKIRAEAAKVLAA
B23: design_604_3e0b3014-b333-46f1-8adc-d7f0bf8048fa_145_dldesign_0_cycle1_af2pred (protein)
chain: IKQLEQLLEMAEEEAKKDPVTGIALARATINRADRLAASGTPEEAKKANEIKEKAEKVKKEAEAKLAAAEAAAKA
B24: design_603_0b98da89-d791-4423-9b2d-fd1b7292da18_2381_dldesign_0_cycle1_af2pred (protein)
chain: AAAAAEEAATAAAAALGKAVAAQVLAAADDPEKRGALVAEAQAIADKLSPAQRAAMAAAMHEAHEKIAEKKSEKAR
B25: design_603_0b98da89-d791-4423-9b2d-fd1b7292da18_1699_dldesign_0_cycle1_af2pred (protein)
chain: MTDLEIVEENIKEAREEFARDPRLGLAVARATVSTAKAMSKKSEEGKKALEKAKAFLEELEAEYRARLAAAAAAAAAAE
B26: design_604_3e0b3014-b333-46f1-8adc-d7f0bf8048fa_498_dldesign_0_cycle1_af2pred (protein)
chain: MLEFLEKVEEKADKKIEEALAKEDPVKALEEEKKKMEAELKAKSEAAKGDPGLHKLYLTAARLAKNQFDVEIKKAKEELE
B27: design_603_0b98da89-d791-4423-9b2d-fd1b7292da18_2271_dldesign_0_cycle1_af2pred (protein)
chain: MTPEEKKAAEAEKIAAAADAAIKAAEKAIASGTKAEIATEAARLESVAMAAKALGTAPDIAERAEAAAEKAWQAAVEKLE
B28: design_603_0b98da89-d791-4423-9b2d-fd1b7292da18_2382_dldesign_0_cycle1_af2pred (protein)
chain: ALAAAKEKAKAIEEKLSQAIFDGADKGPEVVFKAAEEAEKEVEEMKKADPKAKEEVKRAKEAVKKAKAVGKSMKEAEENAKKGA
B29: design_603_0b98da89-d791-4423-9b2d-fd1b7292da18_1380_dldesign_0_cycle1_af2pred (protein)
chain: GEEVAKVLEKNAEIAREGDAEEAIAALKEAAKELNKYHKLQPYAERLEFLAEELKKNKADPEKAAAIAKYGAELLKKAAEVAK
B30: design_603_0b98da89-d791-4423-9b2d-fd1b7292da18_1531_dldesign_0_cycle1_af2pred (protein)
chain: SEAKEEAKKALERLKKVRERAKEEAPLLTPEERKELSELLAKAREYLNLALVSKDEKEAKKYVEKGKEYLEKAEKLIEKAKAKA
B31: design_603_0b98da89-d791-4423-9b2d-fd1b7292da18_1363_dldesign_0_cycle1_af2pred (protein)
chain: EEEERKSRQAYGKALSLIELARHAAKADPKAYPLALKYIEKAKELAEEASEELKKEVLEEAEEAEKEVLELGKK
B32: design_604_3e0b3014-b333-46f1-8adc-d7f0bf8048fa_148_dldesign_0_cycle1_af2pred (protein)
chain: MKEASEEMAKAYEALAELRLLAKKIPEFKEDAEKAEKKLKEAVKADPETALKLAKETKEEVEKAIEKAKKKL
B33: design_603_0b98da89-d791-4423-9b2d-fd1b7292da18_2015_dldesign_0_cycle1_af2pred (protein)
chain: KETAEELLENARKLAEKAGELVGPELLEVMEKMIEAAKKEDGKKEIEELAKEALELAKKAGVPEAAEYIHQAKADAYAANVFRK
B34: design_603_0b98da89-d791-4423-9b2d-fd1b7292da18_2259_dldesign_0_cycle1_af2pred (protein)
chain: GAAALAAGKAALKEAKDTAAKANEAMGGGLQPVFDSAMKTVEAKKGDPAAYLKAATAFKTTFSRILKLAS
B35: design_603_0b98da89-d791-4423-9b2d-fd1b7292da18_1956_dldesign_0_cycle1_af2pred (protein)
chain: VTRAELAALAHEVQEAANEVYFEAKKSKNTEKLQALAREAKALVKQAASADPETALALLKEAQALVDEAKKILEKEKKE
B36: design_604_3e0b3014-b333-46f1-8adc-d7f0bf8048fa_12_dldesign_0_cycle1_af2pred (protein)
chain: MNLEEAKNLLEAAKELVEEAKELLKEGKYKQALAFAKTAYEIAEKVAKEVPELAKEAEKIKKEAKEVIEEAKKAL
B37: design_603_0b98da89-d791-4423-9b2d-fd1b7292da18_2150_dldesign_0_cycle1_af2pred (protein)
chain: HERFKYAASAETIAEQVEETAKIYGDEELKEAAKKIKEAAKEAEKSEDAEEAKKAYEKAKEIRKKARKELKAKKA
B38: design_604_3e0b3014-b333-46f1-8adc-d7f0bf8048fa_672_dldesign_0_cycle1_af2pred (protein)
chain: ALEKATEAAKKAGEAVAKALGEEGKPVAEEAIEKIADPSTWKDGFSLFLRYAYYAGEEVYKKVDELLDEVLELLS

molecular target: VTCN1, Q7Z7D3
Sequence (Q7Z7D3 whole entry): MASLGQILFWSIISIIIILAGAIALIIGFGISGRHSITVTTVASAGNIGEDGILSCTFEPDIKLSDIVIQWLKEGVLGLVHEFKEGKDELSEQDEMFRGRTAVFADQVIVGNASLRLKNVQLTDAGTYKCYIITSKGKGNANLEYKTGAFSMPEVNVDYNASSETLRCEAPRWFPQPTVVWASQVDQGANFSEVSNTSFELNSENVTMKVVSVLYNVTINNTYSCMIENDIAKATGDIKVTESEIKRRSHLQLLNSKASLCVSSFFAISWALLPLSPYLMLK

Binding in a display sort, inactive:
B1 not found
B2 not found
B3 not found
B4 not found
B5 not found
B6 not found
B7 not found
B8 not found
B9 not found
B10 not found
B11 not found
B12 not found
B13 not found
B14 not found
B15 not found
B16 not found
B17 not found
B18 not found
B19 not found
B20 not found
B21 not found
B22 not found
B23 not found
B24 not found
B25 not found
B26 not found
B27 not found
B28 not found
B29 not found
B30 not found
B31 not found
B32 not found
B33 not found
B34 not found
B35 not found
B36 not found
B37 not found
B38 not found
